Reference: PubChem BioAssay (Tox21)
Inconclusive results are not listed. The source made the active and inactive calls. Unless noted, the call rests on the fitted dose curve; in most records, active means well fitted curve in the direction sought with a large enough effect in the repeat runs; inconclusive means weak or mixed curves; inactive means no such curve, though single readings can be large; an effect the other way counts as inactive or inconclusive.

Key:
[1] = qHTS assay to identify small molecule agonists of the vitamin D receptor (VDR) signaling pathway - cell viability counter screen (AID 743224); further: on the % scale 0 is the no-effect control and ±100 the full control effect; nearly all actives have a fitted effect of over 50% in size
Method in brief: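 Counter screen for cytotoxicity: VDR-bla cells at 2,000 cells/well, 16 h compound exposure, then CellTiter-Glo luminescence after the beta-lactamase measurement.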

[2] = qHTS assay to identify small molecule antagonists of the vitamin D receptor (VDR) signaling pathway - cell viability counter screen (AID 743225); further: on the % scale 0 is the no-effect control and ±100 the full control effect; nearly all actives have a fitted effect of over 50% in size
Method in brief: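 Cytotoxicity counter screen read by CellTiter-Glo luminescence (30 min, room temperature) in the same wells as the VDR-bla antagonist readout. HEK 293T VDR-UAS-bla cells had 16 h at 37C with compound and 3 nM (final) 1-alpha,25-dihydroxyvitamin D3, then 2 h with FRET substrate.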

[3] = qHTS assay to identify small molecule agonists of the NFkB signaling pathway (AID 1159509; active means well fitted curve in the direction sought with a large enough effect in the signal ratio in the repeat runs, not every such curve was filed as active; the % refers to the signal ratio; further: on the % scale 0 is the no-effect control and ±100 the full control effect)
Method in brief: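 Pathway activation was measured in ME-180 cells stably expressing beta-lactamase under NF-kB response element control. Substrate cleavage was read as the 460/530 nm emission shift after 5 hr compound incubation.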

[4] = qHTS assay to identify small molecule agonists of the NFkB signaling pathway - cell viability counter screen (AID 1159515; calls by dose curve; further: on the % scale 0 is the no-effect control and ±100 the full control effect; nearly all actives have a fitted effect of over 55% in size)
Method in brief: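 Counter screen run alongside the NFkB-bla agonist assay: ME-180 reporter cells exposed to compounds for 5 hr, then lysed with CellTiter-Glo in the same wells. Luminescence, read after 30 min, reflects viable cells.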

[5] = qHTS assay to identify small molecule agonists of the endoplasmic reticulum stress response signaling pathway (AID 1159516; active means well fitted activation curve with a large enough effect in the signal ratio in the repeat runs, not every such curve was filed as active; the % refers to the signal ratio; further: on the % scale 0 is the no-effect control and ±100 the full control effect)
Method in brief: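 For this screen, HeLa cells stably carrying beta-lactamase under the ER stress response element received test compounds, positive controls or DMSO for 5 hr at 37 C; B/G FRET substrate was then added and dual-wavelength emission recorded.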

[6] = qHTS assay to identify small molecule agonists of the endoplasmic reticulum stress response signaling pathway - cell viability counter screen (AID 1159517; calls by dose curve; further: on the % scale 0 is the no-effect control and ±100 the full control effect; nearly all actives have a fitted effect of over 50% in size)
Method in brief: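 Cpd-treated ESRE-bla HeLa (5 hr, 37 C) → LiveBLAzer 2 hr RT → CellTiter-Glo 30 min RT → luminescence.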

[7] = qHTS assay to identify small molecule antagonists of the retinoid-related orphan receptor gamma (ROR-gamma) signaling pathway - cell viability counter screen (AID 1159520); further: on the % scale 0 is the no-effect control and ±100 the full control effect; nearly all actives have a fitted effect of over 50% in size
Method in brief: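 Tet-on ROR gamma CHO cells (1,000/well) were plated 4 hr, given compounds in DMSO for 2 hr at 37 C, then induced with 1 uM final doxycycline for 16 hr. Viability was read as ATP by CellTiter-Glo luminescence after 30 min.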

[8] = molecular target: Nuclear receptor ROR-gamma (Homo sapiens) (UniProt P51449); assay: qHTS assay to identify small molecule antagonists of the retinoid-related orphan receptor gamma (ROR-gamma) signaling pathway (AID 1159521)
Method in brief: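 Antagonist read-out: drop in luminescence (ONE-Glo) from an RORE-LUC reporter in CHO cells with doxycycline-inducible ROR-gamma; 2 hr compound pretreatment, 1 uM doxycycline, 16 hr incubation at 37 C.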

[9] = qHTS assay to identify small molecule agonists of the AP-1 signaling pathway - cell viability counter screen (AID 1159525; calls by dose curve; further: nearly all actives have a fitted effect of over 55% in size)
Method in brief: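 Each titration point was normalised to DMSO and tetra n-octyl ammonium bromide controls. The read was Cell Titer Glo luminescence after 30 min at RT, following 5 h compound exposure of ME-180 AP-1-bla cells at 37 °C.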

[10] = qHTS assay to identify small molecule agonists of the AP-1 signaling pathway (AID 1159526; calls by dose curve; further: on the % scale 0 is the no-effect control and ±100 the full control effect)
[11] = molecular target: Retinoic acid receptor RXR-alpha (Homo sapiens) (UniProt P19793); assay: qHTS assay to identify small molecule agonists of the RXR signaling pathway (AID 1159527; calls by dose curve; further: on the % scale 0 is the no-effect control and ±100 the full control effect; nearly all actives have a fitted effect of over 35% in size)
Retinoic acid receptor RXR-alpha (Homo sapiens), sequence (P19793 whole entry, looked up): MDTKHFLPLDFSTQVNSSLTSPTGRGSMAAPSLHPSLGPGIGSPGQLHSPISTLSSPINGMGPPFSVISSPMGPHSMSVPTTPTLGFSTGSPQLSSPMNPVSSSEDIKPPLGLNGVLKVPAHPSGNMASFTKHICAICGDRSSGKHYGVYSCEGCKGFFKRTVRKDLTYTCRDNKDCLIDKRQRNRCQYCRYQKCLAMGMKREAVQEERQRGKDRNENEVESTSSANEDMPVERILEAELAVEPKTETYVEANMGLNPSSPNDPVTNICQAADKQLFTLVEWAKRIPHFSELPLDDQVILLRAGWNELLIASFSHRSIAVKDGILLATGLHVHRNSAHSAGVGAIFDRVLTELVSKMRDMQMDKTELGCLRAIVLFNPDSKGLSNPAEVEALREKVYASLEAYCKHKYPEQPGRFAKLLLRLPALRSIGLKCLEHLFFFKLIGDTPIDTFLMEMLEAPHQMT
Method in brief: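 Agonist-mode beta-lactamase reporter assay: HEK 293T RXR-alpha-UAS-bla cells treated 16 hr at 37 C with compounds, 9-cis retinoic acid as positive control. LiveBLAzer FRET substrate, 405 nm excitation, 460/530 nm emission.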

[12] = qHTS assay to identify small molecule agonists of the RXR signaling pathway - cell viability counter screen (AID 1159529)
Method in brief: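 CellTiter-Glo luminescence gave viability in the wells also read for beta-lactamase. Cells (RXR-alpha-UAS-bla HEK 293T, 2% charcoal-stripped FBS medium) had 5 hr plating, then 16 hr compound exposure at 37 C; tetraoctyl ammonium bromide served as positive control.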

[13] = qHTS assay to identify small molecule antagonists of the retinoid acid receptor (RAR) signaling pathway - cell viability counter screen (AID 1159551); further: on the % scale 0 is the no-effect control and ±100 the full control effect; nearly all actives have a fitted effect of over 35% in size
Method in brief: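 Measured by luminescent ATP detection, viability reflects C3RL4 cells treated 6 h at 37 C with test chemicals in the presence of 1 uM (final) retinol.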

[14] = qHTS assay to identify small molecule antagonists of the retinoic acid receptor (RAR) signaling pathway (AID 1159552)
Method in brief: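 Luminescent RARE reporter read-out in C3RL4 cells: 6 hr co-treatment at 37 C of test compounds with retinol at 1 uM final. Cells plated overnight beforehand; luciferase reagent incubated 30 min at room temperature before reading.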

[15] = qHTS assay to identify small molecule agonists of the retinoic acid receptor (RAR) signaling pathway (AID 1159553); details: C3RL4 RARE luciferase reporter, agonist, 6 h; activation: at 73.3 µM (top of the series); further: on the % scale 0 is the no-effect control and ±100 the full control effect
Method in brief: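 6 hr compound exposure (DMSO vehicle) of overnight-plated C3RL4 RARE-luc cells at 37 C; luminescence quantified after 30 min RT with luciferase reagent.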

[16] = molecular target: Luciferin 4-monooxygenase (Photinus pyralis) (UniProt P08659); assay: qHTS assay to identify small molecule inhibitors of firefly luciferase (AID 1224835); further: on the % scale 0 is the no-effect control and ±100 the full control effect; nearly all actives have a fitted effect of over 25% in size
Luciferin 4-monooxygenase (Photinus pyralis), sequence (P08659 whole entry, looked up): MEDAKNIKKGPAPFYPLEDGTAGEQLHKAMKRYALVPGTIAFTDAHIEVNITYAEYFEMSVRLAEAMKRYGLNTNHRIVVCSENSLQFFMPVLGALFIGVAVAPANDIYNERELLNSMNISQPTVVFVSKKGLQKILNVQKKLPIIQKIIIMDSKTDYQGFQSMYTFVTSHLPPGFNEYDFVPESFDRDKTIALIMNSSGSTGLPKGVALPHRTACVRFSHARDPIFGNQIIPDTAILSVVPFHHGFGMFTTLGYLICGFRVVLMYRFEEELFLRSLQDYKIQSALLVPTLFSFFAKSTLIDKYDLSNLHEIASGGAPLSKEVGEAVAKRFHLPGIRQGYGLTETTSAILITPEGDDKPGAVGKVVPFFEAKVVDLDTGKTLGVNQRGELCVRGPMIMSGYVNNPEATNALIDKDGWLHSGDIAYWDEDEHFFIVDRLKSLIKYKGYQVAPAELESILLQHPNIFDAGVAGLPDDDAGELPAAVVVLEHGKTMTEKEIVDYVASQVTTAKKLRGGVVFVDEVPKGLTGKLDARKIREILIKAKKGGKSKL
Method in brief: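 Quantitative HTS format; KM concentrations of both substrates. Purified P. pyralis FLuc activity quantified from luminescence images.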

[17] = qHTS assay to identify small molecule agonists of the constitutive androstane receptor (CAR) signaling pathway - cell viability counter screen (AID 1224836); further: on the % scale 0 is the no-effect control and ±100 the full control effect; nearly all actives have a fitted effect of over 45% in size
Method in brief: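 Cell viability multiplexed with the CAR agonist screen: CellTiter-Fluor fluorescence after 23 hr at 37 C. HepG2-CYP2B6-hCAR cells got compounds at 15 concentrations with PK11195 at 0.75 uM final.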

[18] = qHTS assay to identify small molecule antagonists of the constitutive androstane receptor (CAR) signaling pathway - cell viability counter screen (AID 1224837); further: on the % scale 0 is the no-effect control and ±100 the full control effect; nearly all actives have a fitted effect of over 45% in size
Method in brief: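 To flag cytotoxic false antagonists, HepG2 hCAR/CYP2B6-2.2kb cells were treated 23 hr with 15-concentration compound series and 50 nM CITCO at 37 C/5% CO2; CellTiter-Fluor fluorescence was the measured end point.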

[19] = molecular target: Nuclear receptor subfamily 1 group I member 3 (Homo sapiens) (UniProt Q14994); assay: qHTS assay to identify small molecule antagonists of the constitutive androstane receptor (CAR) signaling pathway (AID 1224838);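 further: HepG2 cells stably expressing hCAR with CYP2B6 luciferase reporter stimulated by CITCO; on the % scale 0 is the no-effect control and ±100 the full control effect; nearly all actives have a fitted effect of over 40% in size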
Nuclear receptor subfamily 1 group I member 3 (Homo sapiens), sequence (Q14994 whole entry, looked up): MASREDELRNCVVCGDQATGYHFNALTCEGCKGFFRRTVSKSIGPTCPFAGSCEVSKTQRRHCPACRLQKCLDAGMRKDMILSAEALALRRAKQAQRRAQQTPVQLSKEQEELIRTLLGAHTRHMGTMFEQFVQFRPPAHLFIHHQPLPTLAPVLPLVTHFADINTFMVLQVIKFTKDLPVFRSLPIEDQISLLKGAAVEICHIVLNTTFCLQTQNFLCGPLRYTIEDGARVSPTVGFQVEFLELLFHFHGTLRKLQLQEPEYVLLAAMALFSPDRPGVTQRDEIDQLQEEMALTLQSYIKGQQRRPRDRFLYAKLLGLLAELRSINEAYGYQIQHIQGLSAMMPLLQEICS
Method in brief: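 Human hepatoma HepG2 cells expressing hCAR and a CYP2B6 promoter (2.2 kb) luciferase construct; compound titration (15 points) with 50 nM CITCO final, 24 h at 37 C/5% CO2; luminescence via ONE-Glo after 30 min at room temperature.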

[20] = qHTS assay to identify small molecule antagonists of the estrogen related receptor (ERR) signaling pathway from Tox21 library - cell viability counter screen (AID 1224834); further: on the % scale 0 is the no-effect control and ±100 the full control effect; nearly all actives have a fitted effect of over 30% in size
Method in brief: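 Seeded ERR cells were rested 6 h at 37 C/5% CO2 before compounds, positive and negative controls or DMSO were added. Incubation continued for 17.5 h, and viability was then quantified by CellTiter-Fluor fluorescence.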

O=C(O)Cc1cccc(-c2cc(CCCCCCc3ccc(O[C@H]4O[C@H](CO)[C@@H](O)[C@H](O)[C@@H]4O)c(-c4cccc(CC(=O)O)c4)c3)ccc2O[C@H]2O[C@H](CO)[C@@H](O)[C@H](O)[C@@H]2O)c1
inactive: activity change, negative = cytotoxicity [1] -3.17% [at 0.55 µM] | viability change, negative = cytotoxic [2] 5.12% [at 0.628 µM] | activation [3] 0.357% [at 0.628 µM] | activity, negative = cytotoxic [4] 0.959% [at 0.628 µM] | activation [5] 1.35% [at 0.628 µM] | activity change, negative = cytotoxicity [6] 4.41% [at 0.628 µM] | activity, negative = cytotoxicity [7] 0.991% [at 0.349 µM] | activity change, negative = inhibition [8] -17.6% [at 0.35 µM] | viability change, negative = cytotoxic [9] 1.08% [at 0.29 µM] | activation [10] -4.69% [at 0.29 µM] | activation [11] 6.74% [at 0.29 µM] | activity change, negative = cytotoxicity [12] 12.1% [at 0.29 µM] | activity change, negative = cytotoxicity [13] -1.44% [at 0.349 µM] | activity, negative = inhibition [14] -0.764% [at 0.349 µM] | activation [15] 0.783% [at 0.756 µM] | activity change, negative = inhibition [16] 2.97% [at 0.435 µM] | viability change, negative = cytotoxic [17] 5.82% [at 0.349 µM] | activity change, negative = cytotoxicity [18] 5.71% [at 0.349 µM]

C1=C\CC/C=C\CC/1
inactive: outcome [1] | outcome [2] | outcome [3] | outcome [4] | outcome [5] | outcome [6] | outcome [7] | outcome [8] | outcome [9] | outcome [10] | Potency [11] | outcome [12] | outcome [13] | Potency [14] | Potency [15] | Potency [16] | outcome [17] | Potency [19]

C[Si]1(C)N[Si](C)(C)N[Si](C)(C)N1
inactive: outcome [1] | outcome [2] | outcome [3] | outcome [4] | outcome [5] | outcome [6] | outcome [7] | outcome [8] | outcome [9] | outcome [10] | Potency [11] | outcome [12] | outcome [13] | Potency [14] | Potency [15] | Potency [20] | outcome [17] | Potency [18] | Potency [19]

CC(C)(C)NCCO
inactive: outcome [1] | outcome [2] | outcome [3] | outcome [4] | outcome [5] | outcome [6] | outcome [7] | outcome [8] | outcome [9] | outcome [10] | Potency [11] | outcome [12] | outcome [13] | Potency [14] | Potency [20] | Potency [16] | outcome [17] | Potency [18]

O=C1OC(=O)c2cc(Oc3ccc4c(c3)C(=O)OC4=O)ccc21
inactive: outcome [1] | outcome [2] | outcome [3] | outcome [4] | outcome [5] | outcome [6] | outcome [7] | outcome [8] | outcome [9] | outcome [10] | Potency [11] | outcome [12] | outcome [13] | Potency [14] | Potency [15] | Potency [16] | outcome [17] | Potency [18]

Cc1cc(C)cc([N+](=O)[O-])c1
inactive: outcome [1] | outcome [2] | outcome [3] | outcome [4] | outcome [5] | outcome [6] | outcome [7] | outcome [8] | outcome [9] | outcome [10] | Potency [11] | outcome [12] | outcome [13] | Potency [14] | Potency [15] | outcome [17]

CCCCC(CC)C(=O)OC(C)C (centres undefined)
inactive: outcome [1] | outcome [3] | outcome [4] | outcome [5] | outcome [6] | outcome [7] | outcome [8] | outcome [9] | outcome [10] | Potency [11] | outcome [12] | outcome [13] | Potency [14] | Potency [15] | Potency [16] | outcome [17] | Potency [18]
